Results filed as inconclusive are left out. Entries that show only a call come without a potency. Unmarked numbers belong to inactive results. Active and inactive are the calls of the source. The call rests on the fitted dose curve; in most records, active means well fitted curve in the direction sought with a large enough effect; inconclusive means small, poorly fitted or top-dose-only effect, or another doubt; inactive means no such curve, though single readings can be large; an effect the other way counts as inactive or inconclusive.
System: NIH3T3
Assay: qHTS assay to identify novel small-molecules to repurpose for Merkel cell carcinoma treatment (AID 1296009); further: nearly all actives have a fitted effect of over 60% in size
Conditions: MCC and control cell lines, CellTiter-Glo viability, 72 h; at 44.8 µM (top of the series) unless noted
Method in brief: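 Cells exposed to NPC (8-point) and MIPE (11-point) compound dilutions for 72 hr at 37 degree celsius; viability read by CellTiter-Glo luminescence, normalized to no-cell and DMSO in-plate controls.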

SMILES | outcome
CN1CCC[C@@H]1Cc1c[nH]c2ccc(Nc3ncccc3[N+](=O)[O-])cc12 | inactive
COC(=O)N1CCN(C(=O)Cc2ccc(Cl)c(Cl)c2)[C@@H](CN2CCCC2)C1 | inactive
CCc1[nH]c2ccc(OC)cc2c1CCN(C)C | inactive
CN1CCCC1CCOC(c1cc2nccc(C(=O)O)c2[nH]1)c1ccccc1Cl (stereo unspecified) | inactive
CC(C)(O)[C@H]1O[C@H]2CC[C@@]3(C)[C@@](O)(CC[C@H]4Cc5c([nH]c6ccccc56)[C@@]43C)C2=CC1=O | inactive [at 17.4 µM]
CO[C@@H]1[C@H](O)[C@@H](O[C@@H]2C[C@H]3CC[C@@H]4C(CC[C@]5(C)[C@@H](C6=CC(=O)OC6)CC[C@]45O)[C@@]3(C)[C@H](O)C2)O[C@H](C)[C@@H]1O[C@@H]1O[C@H](CO)[C@@H](O)[C@H](O)[C@H]1O (stereo partly specified) | inactive [at 17.4 µM]
Cc1cn(C[C@H](N)C(=O)O)c(=O)n(Cc2cc(-c3ccccc3)sc2C(=O)O)c1=O | inactive
CC(=O)OC1CC(O)C(C)(C)C2CC(OC(C)=O)C3(C)C(CCC4(C)C(c5ccoc5)C(=O)C5OC543)C12C (stereo unspecified) | inactive [at 17.4 µM]
C[C@]12CC[C@H]3[C@@H]([C@H](O)CC4=CC(=O)CC[C@@]43C)[C@@H]1CC[C@@H]2O | inactive
Clc1ccc(N2C[C@H]3CC[C@@H](C2)N3)nn1 | inactive
CC(=O)OC12C(O)C(C)C3(O)C4C=C(C)C(=O)C4CC(CO)=CC3C1C2(C)C (stereo unspecified) | inactive [at 17.4 µM]

System: C33A
Assay: Primary qHTS to identify gynecologic anti-cancer compounds using libraries of approved drugs and bioactive compounds (AID 1345084); further: nearly all actives have a fitted effect of over 55% in size; further: potency means the concentration at half of the fitted maximal effect
Conditions: Gynecologic cancer cell panel viability, ATPlite luminescence, 48 h; series mostly up to 57.5 µM
Method in brief: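 Cells, 1,000 per well, were allowed to settle for 16 h at 37 C before compound addition. Five concentrations were tested for 48 h, and viability was read by ATPlite luminescence after 15 min at room temperature.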

SMILES | Potency | activity change, negative = cytotoxicity
CN1C(=O)N(c2ccc(C#N)c(C(F)(F)F)c2)C(=O)[C@]1(CO)c1ccccc1 | inactive | –
COC1C(O)C(OC2CCC3(C=O)C(CCC4C3CCC3(C)C(C5=CC(=O)OC5)CCC43O)C2)OC(C)C1OC1OC(CO)C(O)C(O)C1O (stereo unspecified) | 501 nM (active) | –
CN1CCC[C@@H]1Cc1c[nH]c2ccc(Nc3ncccc3[N+](=O)[O-])cc12 | inactive | –
CC12CCC3C(CCC4(O)CC(O)CCC34C=O)C1(O)CCC2C1=CC(=O)OC1 (stereo unspecified) | 1000 nM (active) | –
CCOc1ccccc1-n1c(C(C)N2CCN(C(=O)COc3ccc(Cl)cc3)CC2)nc2ccccc2c1=O (stereo unspecified) | inactive | –
COC1C(O)C(C)OC(OC2C(CO)O[C@@H](O[C@@H]3CC4CCC5C(CC[C@]6(C)[C@@H](C7=CC(=O)OC7)CC[C@]56O)[C@@]4(C)[C@H](O)C3)C(O)C2O)C1O (stereo partly specified) | 794 nM (active) | –
CCCSP(=O)(OCC)SCCC | inactive | –
C[C@H]1O[C@@H](O[C@H]2C[C@@H](O)[C@]3(CO)C4C(CC[C@]3(O)C2)[C@@]2(O)CC[C@H](C3=CC(=O)OC3)[C@@]2(C)C[C@H]4O)[C@@H](O)[C@@H](O)[C@H]1O (stereo partly specified) | 398 nM (active) | –
COC(=O)N1CCN(C(=O)Cc2ccc(Cl)c(Cl)c2)[C@@H](CN2CCCC2)C1 | inactive | –
COc1cc2c(cc1OC)[C@@]13CCN4CC5=CCO[C@H]6CC(=O)N2[C@H]1[C@H]6[C@H]5C[C@H]43 | inactive | –
CCc1[nH]c2ccc(OC)cc2c1CCN(C)C | inactive | –
C=C[C@H]1CN2CC[C@H]1C[C@@H]2[C@@H](O)c1ccnc2ccccc12 | inactive | –
CN1CCCC1CCOC(c1cc2nccc(C(=O)O)c2[nH]1)c1ccccc1Cl (stereo unspecified) | inactive | –
C[C@]12CC[C@@H](O)C[C@H]1CC[C@@H]1[C@@H]2CC[C@]2(C)C(=O)CC[C@@H]12 | inactive | –
CN1[C@@H]2CC[C@H]1CC(OC(=O)C1C=Nc3ccccc31)C2 (stereo partly specified) | inactive | –
CCN1C[C@]2(COC(=O)c3ccccc3N3C(=O)C[C@H](C)C3=O)CC[C@H](OC)[C@@]34[C@@H]5C[C@H]6[C@H](OC)[C@@H]5[C@](O)(C[C@@H]6OC)[C@](O)([C@@H](OC)[C@H]23)[C@@H]14 | inactive | –
CC(C)(O)[C@H]1O[C@H]2CC[C@@]3(C)[C@@](O)(CC[C@H]4Cc5c([nH]c6ccccc56)[C@@]43C)C2=CC1=O | inactive | –
C1=C2CCCN[C@H]2[C@@H]2C[C@H]1[C@H]1CCCCN1C2 | inactive | –

SMILES | Potency | activity change, negative = cytotoxicity
CO[C@@H]1[C@H](O)[C@@H](O[C@@H]2C[C@H]3CC[C@@H]4C(CC[C@]5(C)[C@@H](C6=CC(=O)OC6)CC[C@]45O)[C@@]3(C)[C@H](O)C2)O[C@H](C)[C@@H]1O[C@@H]1O[C@H](CO)[C@@H](O)[C@H](O)[C@H]1O (stereo partly specified) | 199 nM (active) | –
Cc1cn(C[C@H](N)C(=O)O)c(=O)n(Cc2cc(-c3ccccc3)sc2C(=O)O)c1=O | inactive | –
CCC1NC(=O)C2C(Cl)C(Cl)CN2C(=O)C(C(C)O)NC(=O)CC(c2ccccc2)NC(=O)C(CO)NC1=O (stereo unspecified) | inactive | –
Cc1cc(C(=O)CN2CCCC2)c(C)n1-c1ccc(F)cc1 | inactive | –
CC(=O)OC1CC(O)C(C)(C)C2CC(OC(C)=O)C3(C)C(CCC4(C)C(c5ccoc5)C(=O)C5OC543)C12C (stereo unspecified) | inactive | –
COC(=O)C1(C)CCC(=O)C2(C)c3c(O)cc(C(C)C)cc3C(O)C(OC(C)=O)C12 (stereo unspecified) | inactive | –
COC1CC(O[C@H]2CC[C@]3(C=O)C4CC[C@]5(C)[C@@H](C6=CC(=O)OC6)CC[C@]5(O)[C@@H]4CC[C@]3(O)C2)OC(C)C1O[C@@H]1O[C@H](CO)[C@@H](O)[C@H](O)[C@H]1O (stereo partly specified) | 141 nM (active) | –
C[C@]12CC[C@H]3[C@@H]([C@H](O)CC4=CC(=O)CC[C@@]43C)[C@@H]1CC[C@@H]2O | inactive | –
COC(=O)C12C(=O)C(C)(O)C(=O)C1(C)C(C)=CC1C34CCC(OC3=O)C(C)(CO)C4CCC12C (stereo unspecified) | inactive | –
COC1CC(OC2CCC3(C=O)C(CCC4C3CCC3(C)C(C5=CC(=O)OC5)CCC43O)C2)OC(C)C1OC1OC(CO)C(O)C(O)C1O (stereo unspecified) | 158 nM (active) | –
COC1CC(OC2CCC3(C)C(CCC4C3CCC3(C)C(C5=CC(=O)OC5)C(OC(C)=O)CC43O)C2)OC(C)C1OC1OC(CO)C(O)C(O)C1O (stereo unspecified) | 3160 nM (active) | –
OC1(c2ccc(Cl)cc2)c2ccccc2C2=NCCN21 (stereo unspecified) | inactive | –
Clc1ccc(N2C[C@H]3CC[C@@H](C2)N3)nn1 | inactive | –
Oc1ccc2c3c1O[C@H]1[C@H](N(CCCl)CCCl)CC[C@@]4(O)[C@@H](C2)N(CC2CC2)CC[C@]314 | – | 3.36% [at 11.6 µM]
CC(=O)OC12C(O)C(C)C3(O)C4C=C(C)C(=O)C4CC(CO)=CC3C1C2(C)C (stereo unspecified) | inactive | –
CN(C(=O)Cc1ccccc1)C(CN1CCCC1)c1ccccc1 (stereo unspecified) | inactive | –
CO[C@H]1[C@H](O)[C@H](O[C@H]2CC[C@]3(C)C4CC[C@]5(C)[C@H](C6=CC(=O)OC6)CC[C@]5(O)C4CC[C@@H]3C2)O[C@@H](C)[C@@H]1O (stereo partly specified) | 89.1 nM (active) | –

Source: PubChem BioAssay (NCATS)
